According to PubChem BioAssay (Tox21):
Results filed as inconclusive are left out. Entries that show only a call come without a potency. The source made the active and inactive calls. Unless noted, calls follow the shape of the dose curve; as a rule, active = well fitted cell-killing curve with a large enough effect in the repeat runs; inconclusive = weak or mixed curves, or effect the other way; inactive = no such curve, though single readings can be large or run the other way.

target: Peroxisome proliferator-activated receptor gamma (Homo sapiens) (UniProt P37231); assay: qHTS assay to identify small molecule agonists of the peroxisome proliferator-activated receptor gamma (PPARg) signaling pathway (AID 743094; active = well fitted activation curve with a large enough effect in the signal ratio in the repeat runs, not every such curve was filed as active; the % refers to the signal ratio); conditions: HEK293H PPARg-UAS-bla, beta-lactamase FRET ratio, 17 h; series mostly up to 57 µM
Sequence (P37231 whole entry, looked up): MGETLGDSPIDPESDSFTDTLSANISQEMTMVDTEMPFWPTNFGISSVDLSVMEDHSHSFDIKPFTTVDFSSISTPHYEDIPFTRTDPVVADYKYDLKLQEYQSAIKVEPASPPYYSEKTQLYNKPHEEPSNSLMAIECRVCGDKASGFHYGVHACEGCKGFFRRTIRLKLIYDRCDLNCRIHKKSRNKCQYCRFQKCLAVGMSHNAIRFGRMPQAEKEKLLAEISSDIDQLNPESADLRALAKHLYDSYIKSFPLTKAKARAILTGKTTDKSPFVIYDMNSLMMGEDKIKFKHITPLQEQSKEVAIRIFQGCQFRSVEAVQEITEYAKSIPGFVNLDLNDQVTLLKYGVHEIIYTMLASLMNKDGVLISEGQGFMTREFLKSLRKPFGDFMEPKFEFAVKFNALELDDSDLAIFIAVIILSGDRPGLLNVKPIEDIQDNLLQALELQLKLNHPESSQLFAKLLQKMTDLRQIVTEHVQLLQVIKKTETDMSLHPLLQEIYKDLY
Method in brief: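 Agonism was assessed in a beta-lactamase reporter system, HEK293H cells with a stably integrated UAS-bla construct under PPARg control; the 17 h treatment at 37C preceded a 1 h room-temperature FRET substrate read.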

Compound | outcome
O=c1cc(-c2ccccc2)oc2ccccc12 | inactive
OC(CCN1CCCCC1)(c1ccccc1)C1CC2C=CC1C2 (stereo not drawn) | inactive
N#Cc1ccc(C2CCCc3cncn32)cc1 (stereo not drawn) | inactive
COCCCOCCCOC | inactive
c1ccc([C@H]2CN3CCSC3=N2)cc1 | inactive
Oc1ccc(C2CNCCc3c2cc(O)c(O)c3Cl)cc1 (stereo not drawn) | inactive
NS(=O)(=O)c1ccccc1Cl | inactive
O=C1NC(=O)[C@@]2(CCOc3ccc(F)cc32)N1 | inactive
CCC=O | inactive
CC/C=C\CC/C=C/CO | inactive
O=[N+]([O-])c1ccc(F)cc1F | inactive
C/C=C(\C)C#N | inactive
C1OCOCO1 | inactive
NC(CSCC(=O)O)C(=O)O (stereo not drawn) | inactive
O=C(O)CNC(=O)c1ccc([N+](=O)[O-])cc1 | inactive
O=C(O)CCCl | inactive
CCCN1CCCC[C@H]1C(=O)Nc1c(C)cccc1C | inactive
CC(C)(C)c1nnc(NS(=O)(=O)c2ccccc2)s1 | inactive
N[C@H]1CN(c2c(F)cc3c(=O)c(C(=O)O)cn(C4C[C@H]4F)c3c2Cl)CC12CC2 (stereo partly drawn) | inactive
C=CCCCCCCCCC=O | inactive
OCCCC1CCCCC1 | inactive
CC(C)CCCC(C)N (stereo not drawn) | inactive
Cc1ccc(C#N)cc1 | inactive
N=C(N)c1ccc2cc(OC(=O)c3ccc(N=C(N)N)cc3)ccc2c1 | inactive
CCCCC/C=C\CCC=O | inactive
O=C[C@H](O)[C@@H](O)[C@H](O)[C@H](O)CO | inactive
C[N+](C)(C)CCCCCC[N+](C)(C)C | inactive
CCCCOCCOCCOCCCC | inactive
CCCCCSCCCCC | inactive

target: Peroxisome proliferator-activated receptor gamma (Homo sapiens) (UniProt P37231); assay: qHTS assay to identify small molecule antagonists of the peroxisome proliferator-activated receptor gamma (PPARg) signaling pathway (AID 743191; calls by dose curve; also: nearly all actives have a fitted effect of over 30% in size); conditions: HEK293H PPARg-UAS-bla, beta-lactamase ratio, antagonist, 17 h; series mostly up to 62.6 µM
Method in brief: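 GeneBLAzer PPARg UAS-bla HEK293H cells carrying a UAS-driven beta-lactamase reporter were plated at 3000 cells/well, preincubated 5 h at 37C, then given compound for 17 h at 37C; LiveBLAzer B/G FRET substrate was read after 1 h at room temperature.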

Compound | Potency
CN1CCC(=C2c3ccccc3CC(=O)c3sccc32)CC1 | inactive
O=C(O)Cc1ccc(CCNS(=O)(=O)c2ccc(Cl)cc2)cc1 | inactive
CCC(=O)OC(C)c1ccccc1 (stereo not drawn) | inactive
O=C(O)COc1nn(Cc2ccccc2)c2ccccc12 | inactive

system: not listed separately; assay: qHTS assay to identify small molecule antagonists of the peroxisome proliferator-activated receptor gamma (PPARg) signaling pathway - cell viability counter screen (AID 743194); conditions: PPARg-bla HEK293H viability, CellTiter-Glo luminescence, 17 h, co-treated with 50 nM rosiglitazone; series mostly up to 62.6 µM; also: nearly all actives have a fitted effect of over 55% in size
Method in brief: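 PPARg-UAS-bla HEK293H cells were plated, rested 5 h at 37 C, then treated with compounds plus rosiglitazone (50 nM final) for 17 h at 37 C; viability was then read by CellTiter-Glo luminescence after 30 min at room temperature.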

Compound | outcome
CN1CCC(=C2c3ccccc3CC(=O)c3sccc32)CC1 | inactive
O=c1cc(-c2ccccc2)oc2ccccc12 | inactive
OC(CCN1CCCCC1)(c1ccccc1)C1CC2C=CC1C2 (stereo not drawn) | inactive
N#Cc1ccc(C2CCCc3cncn32)cc1 (stereo not drawn) | inactive
c1ccc([C@H]2CN3CCSC3=N2)cc1 | inactive
O=C1NC(=O)[C@@]2(CCOc3ccc(F)cc32)N1 | inactive
CCC=O | inactive
OC1CCCCC1c1ccccc1 (stereo not drawn) | inactive
CC/C=C\CC/C=C/CO | inactive
O=[N+]([O-])c1ccc(F)cc1F | inactive
C1OCOCO1 | inactive
NC(CSCC(=O)O)C(=O)O (stereo not drawn) | inactive
O=C(O)Cc1ccc(CCNS(=O)(=O)c2ccc(Cl)cc2)cc1 | inactive
O=C(O)CNC(=O)c1ccc([N+](=O)[O-])cc1 | inactive
O=C(O)CCCl | inactive
CCCN1CCCC[C@H]1C(=O)Nc1c(C)cccc1C | inactive
CC(C)(C)c1nnc(NS(=O)(=O)c2ccccc2)s1 | inactive
C=CCCCCCCCCC=O | inactive
Nc1c[n+](N2CCOCC2)no1 | inactive
CC(C)CCCC(C)N (stereo not drawn) | inactive
Cc1ccc(C#N)cc1 | inactive
CCCCC/C=C\CCC=O | inactive
O=C[C@H](O)[C@@H](O)[C@H](O)[C@H](O)CO | inactive
C[N+](C)(C)CCCCCC[N+](C)(C)C | inactive
CCCCCSCCCCC | inactive
